SmPrx2 inh – blocks S. mansoni peroxiredoxin 2 enzymatic activity; AID 448; 65,000 compounds, 0.07% hits; Potency, µM; S. mansoni Prx2 activity coupled to TGR/GSH (TGR is thioredoxin glutathione reductase), NADPH fluorescence loss, qHTS
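Prx2 activity was followed as the loss of NADPH fluorescence (ex 365/em 450 nm), read every 30 sec for 8 min after H2O2 start. The enzyme mix (50 nM Prx2, 25 nM TGR, GSH, NADPH; pH 7.4 phosphate buffer) was incubated with compound for 15 min at room temperature first.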
AmpC det inh – AmpC beta-lactamase inhibition, detergent assay; P00811; purified AmpC, nitrocefin hydrolysis with detergent; Potency, µM (top dose mostly 28.7 µM), for inactives: at the top dose activity change, negative = inhibition; 71,000 compounds, 0.09% hits; active = well fitted curve in the direction sought with a large enough effect; inconclusive = small, poorly fitted or top-dose-only effect; note: % is set by controls: 0 for no effect and ±100 for the full control effect
Target sequence (P00811 whole entry, looked up): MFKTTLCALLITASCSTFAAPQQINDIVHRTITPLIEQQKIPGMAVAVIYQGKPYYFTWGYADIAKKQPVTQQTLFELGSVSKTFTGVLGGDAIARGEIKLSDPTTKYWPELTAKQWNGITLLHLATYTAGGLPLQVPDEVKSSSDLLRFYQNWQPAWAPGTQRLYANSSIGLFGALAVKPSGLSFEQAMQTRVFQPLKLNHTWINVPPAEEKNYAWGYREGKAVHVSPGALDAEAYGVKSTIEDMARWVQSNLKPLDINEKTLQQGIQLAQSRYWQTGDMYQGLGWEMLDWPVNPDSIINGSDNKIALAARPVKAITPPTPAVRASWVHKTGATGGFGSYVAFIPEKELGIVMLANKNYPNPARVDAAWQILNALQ
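E. coli AmpC (5.3 nM) in 20 mM phosphate pH 7.0 with 0.01% Triton X-100, preincubated 15 min RT with compound; nitrocefin (2 uL of 800 uM stock) hydrolysis followed by 480 nm absorbance every 20 s over 4 min.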
AmpC nodet inh – blocks E. coli AmpC beta-lactamase in absence of detergent. P00811. AmpC nitrocefin hydrolysis, absorbance 480 nm, no detergent. Potency, µM (top dose mostly 28.7 µM), for inactives: top-dose activity change, negative = inhibition. 71,000 compounds, 1.8% hits. AID 585; note: % of control where 0% means no effect
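Enzyme, pH 7.0 phosphate. Compound titrations were pre-incubated with AmpC for 15 min at room temperature before nitrocefin (stock 800 uM) addition; product formation was recorded at 480 nm every 20 s for 4 min.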
LT uptake inh – blocks cellular internalization of anthrax lethal toxin; AID 912; Cells, anthrax lethal toxin internalization, FRET ratio (460/530); 70,000 compounds, 0.67% hits; Potency, µM (doses to about 40 µM), for inactives: top-dose activity change, negative = inhibition, hits mostly inhibitors; note: % is set by controls: 0 for no effect and ±100 for the full control effect; nearly all actives have a fitted effect of over 50% in size
* hit, by the source's call; u = inconclusive; x = no result given; [ ] = remark or other dose. Shown are actives, neighbours in structure and some others; about 2.4% of the full set was active somewhere. Unless noted, calls come from the whole dose curve. Potency is the fitted concentration of half-maximal effect.

SMILES | SmPrx2 inh | AmpC det inh | AmpC nodet inh | LT uptake inh
Clc1ccc(-c2noc(CN3CCCCC3)n2)cc1 | >57 | -4.9%[5.75 µM] | 4.5%[5.75 µM] | 4.0%[8 µM]
Cc1c(Cl)c(S(N)(=O)=O)cc(S(N)(=O)=O)c1NC(=O)c1ccc(Cl)cc1 | >57 | -1.3%[5.75 µM] | -1.8%[5.75 µM] | -11.4%[8 µM]
O=C(NCCN1C(=O)C2C3C=CC(C3)C2C1=O)Nc1ccc(Br)cc1 (centres undefined) | >57 | 13.5% | 3.98µM*[single pt active] | -13.4%
O=C(NCCN1CCOCC1)c1cc(-c2ccc(O)cc2)on1 | >57 | 4.7% | -7.6% | -4.1%
N[C@H](Cc1cc(I)c(Oc2cc(I)c(O)c(I)c2)c(I)c1)C(=O)O | >57 | 5.9%[12.8 µM] | -18.2%[12.8 µM] | 4.8%[3.58 µM]
COc1ccc2c3c([nH]c2c1)C(C)=NCC3 | >57 | -3.3% | -1.1% | u
CC(=O)OC1c2ccccc2C(=O)N1Cc1ccccc1Cl (centres undefined) | >57 | 9.4% | 3.98µM*[single pt active] | -5.2%
COc1cc(OC)c(C2CC(=O)N3CN(c4ccccc4)CSC3=C2C#N)cc1OC (centres undefined) | >57 | 0.8% | 57.1% | u
O=c1[nH]c2c(s1)C(c1ccccc1)C1C3CCC(C3)C1S2 (centres undefined) | >57 | 9.1% | 1.58µM* | u
CN1CCN(C(=O)c2cc(-c3ccc(O)cc3)on2)CC1 | >57 | 7.1% | -4.7% | -2.1%
CCn1c2ccccc2c2nnc(SCC(=O)Nc3cc(C)on3)nc21 | >57 | -1.7% | -10.5% | 4.6%
O=C(C1CC(c2ccc(F)cc2)=NO1)N1CCN(c2ccccc2)CC1 (centres undefined) | >57 | 12.5% | 3.98µM*[single pt active] | -15.5%
COc1cccc(Cn2nnc(C(=O)NCc3ccc(F)cc3)c2N)c1 | >57 | 12.9% | 3.98µM*[single pt active] | -11.8%
Cc1ccc2nc(NC(=O)CNS(=O)(=O)c3ccc(Br)s3)sc2c1 | >57 | 9.0% | -22.6% | u
CC(C)(C)C(=O)[C@H]([C@@H](c1ccccc1)N1CCOCC1)N1CCOCC1 | >57 | -1.8%[5.75 µM] | 9.3%[5.75 µM] | 3.2%[8 µM]
C=CCn1c(COc2ccc(CC)cc2)nnc1SC/C(O)=C(\C#N)c1nc2ccccc2[nH]1 | >57 | 4.5% | 1.26µM* | -0.3%
CN(C)CCCN1c2ccccc2Sc2ccc(Cl)cc21 | >57 | 0.7%[12.8 µM] | 51.9%[12.8 µM] | u
O=C(NCc1ccccc1)C1CCCN(S(=O)(=O)c2cccnc2)C1 (centres undefined) | >57 | -2.0% | 0.4% | -5.6%
CCn1c2ccccc2c2cc(NC(=O)CSc3nnnn3-c3ccccc3)ccc21 | >57 | 0.7% | 10µM* | x
CSCC[C@@H](C(=O)Nc1ccc2c(c1)OCCO2)N1Cc2ccccc2C1=O | >57 | 8.1% | 3.98µM*[single pt active] | -7.0%
COc1cccc(C2=NOC(C(=O)N3CCc4ccccc4C3)C2)c1 (centres undefined) | >57 | 12.7% | 23.3% | u
CCc1ccc(CCN2CCCCC2)nc1 | >57 | -1.7%[5.75 µM] | -0.7%[5.75 µM] | -2.8%[8 µM]
O=C(CCN1C(=O)C2C3C=CC(C3)C2C1=O)NCCN1CCCc2ccccc21 (centres undefined) | >57 | -2.3% | 51.9% | 3.3%
O=C(NCc1ccccc1Cl)C1CCN(C(=O)c2sccc2-n2cccc2)CC1 | >57 | 3.7% | 25.2% | 12.6µM*
CCn1ncc(C2=NOC(C(=O)Nc3c(C)nn(Cc4ccc(F)cc4)c3C)C2)c1C (centres undefined) | >57 | 18.0% | 48.3% | -14.2%
SMILES | SmPrx2 inh | AmpC det inh | AmpC nodet inh | LT uptake inh
CCCOC(=O)C1C2C=CC3(CN(c4ccc(Cl)c(F)c4)C(=O)C13)O2 (centres undefined) | >57 | 13.2% | u | -15.2%
CC1(C(=O)NC2CCCC2)CCC(=O)N1Cc1cccs1 (centres undefined) | >57 | -4.9% | -2.6% | 1.7%
Cn1c(=O)oc2cc(S(=O)(=O)N3CCCC(C(=O)N4CCn5c4nc4ccccc45)C3)ccc21 (centres undefined) | >57 | 12.0% | 3.98µM*[single pt active] | -1.5%
CCn1ncc(C2=NOC(C(=O)Nc3c(C)n(C)n(-c4ccccc4)c3=O)C2)c1C (centres undefined) | >57 | 8.5% | 3.98µM*[single pt active] | -2.7%
Cc1cc(=O)oc2cc(OCC#N)ccc12 | >57 | 9.4% | 3.98µM*[single pt active] | -5.5%
Cc1ccc(C(=O)Nc2ccc(N3CCOCC3)cc2)cc1 | x | -1.0% | 0.6% | -3.4%
CSCC[C@@H](N)P(C)(=O)O | >57 | -5.0%[5.75 µM] | -7.4%[5.75 µM] | -11.2%[8 µM]
O=C(c1ccncc1)N1CCC2(CC1)CN(Cc1cc(C(F)(F)F)cc(C(F)(F)F)c1)C2 | >57 | 22.9% | -5.5% | 12.6µM*
O=C(Nc1nc(-c2ccc3c(c2)OCO3)cs1)C1COc2ccccc2O1 (centres undefined) | >57 | 11.8% | 10µM* | u
CCOC(=O)N1CCN(c2c(NCCN3CCCCC3CC)c(=O)c2=O)CC1 (centres undefined) | >57 | 13.4% | 3.98µM*[single pt active] | -8.6%
Brc1ccccc1Cn1c(-c2cncs2)nc2ccccc21 | >57 | 11.9% | 58.4% | 10µM*
